In PubChem BioAssay (NCATS) one finds Potency data, which are given here for 11 compounds.

Records with an inconclusive call do not appear. Where a call stands in place of a potency, no number is given. Active and inactive are the calls of the source. Calls come from the whole dose curve; as a rule, active = well fitted inhibition curve with a large enough effect; inconclusive = small, poorly fitted or top-dose-only effect; inactive = no such curve, though single readings can be large or run the other way.

In experiment [1] the test system is Zika virus NS2B-NS3 protease (unlinked complex). Put plainly: Primary screen GU Rhodamine qHTS for Zika virus inhibitors: Unlinked NS2B-NS3 protease assay (AID 1347159). Note: nearly all actives have a fitted effect of over 60% in size. In short, it runs like this: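 Buffer 10 mM Tris-HCl pH 8.0, 0.01% Tween 20. Unlinked protease 25 nM; compound preincubation 15 min, RT, protected from light. Substrate Rhod110, 1.5 microM; ~15% conversion in 15 min.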

Experiment [2] concerns Zika virus NS2B-NS3 protease (linked construct). The experiment is described as follows: Primary screen NINDS Rhodamine qHTS for Zika virus inhibitors (AID 1347160). Note: nearly all actives have a fitted effect of over 55% in size. The gist of the method: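 Aprotinin served as in-plate control. Conditions: 25 nM linked NS2B-NS3, pH 8.0 Tris buffer, titrated compounds, 15 min preincubation and 15 min reaction with 1.5 microM Rhod110 substrate at room temperature.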

For the compound `NC(=O)c1cccc2cn(-c3ccc(C4CCCNC4)cc3)nc12` (configuration not stated), the Potency entry in experiment [1] and in experiment [2] was “inactive” throughout.
For the compound `CC1(C)CC[C@]2(C(=O)OC3OC(CO)C(O)C(O)C3O)CC[C@]3(C)C(=CCC4[C@@]5(C)CC[C@H](OC6OC(C(=O)O)C(O)C(OC7OC(CO)C(O)C(O)C7O)C6O)C(C)(C)C5CC[C@]43C)C2C1` (some centres not stated), the Potency entry in experiment [1] and in experiment [2] was “inactive” throughout.
With `O=C(NCc1ccc(S(=O)(=O)c2cc(F)cc(F)c2)cc1)c1ccc2nccn2c1`, the Potency result in experiment [1] and in experiment [2] was “inactive” each time.
Turning to `CC1=C(CCC(C)CC(=O)O)[C@@]2(C)CCCC(C)(C)C2CC1=O` (some centres not stated), the Potency result in experiment [1] and in experiment [2] was “inactive” throughout.
Consider `CC(=O)O[C@@H]1c2c(C)coc2C(=O)[C@@]23O[C@@H]2CC[C@H](C)[C@@]13C`, for which the Potency entry in experiment [1] and in experiment [2] was “inactive” in each case.
As for `COc1c2cc(c(O)c1OC)-c1cc(ccc1O)CCC(O)CCCC2` (configuration not stated), the Potency result in experiment [1] and in experiment [2] was “inactive” each time.
`CC(C)CNCc1ccc(-c2ccccc2S(=O)(=O)N2CCCC2)cc1`: the Potency entry in experiment [1] and in experiment [2] was “inactive” in each case.
For the compound `C[C@@H](Oc1cc(-n2cnc3ccc(OC4CCN(C)CC4)cc32)sc1C(N)=O)c1ccccc1C(F)(F)F`, the Potency entry in experiment [1] and in experiment [2] was “inactive” each time.
Consider `CC(C)=CCC[C@](C)(O)[C@H]1CC[C@]2(C)[C@@H]1[C@H](O)CC1[C@@]3(C)CC[C@H](O)C(C)(C)[C@@H]3[C@@H](O[C@@H]3O[C@H](CO)[C@@H](O)[C@H](O)[C@H]3O[C@@H]3O[C@H](CO)[C@@H](O)[C@H](O)[C@H]3O)C[C@]12C` (some centres not stated), for which the Potency result in experiment [1] and in experiment [2] was “inactive” in each case.
As for `CCCCc1nc2cc(/C=C/C(=O)NO)ccc2n1CCN(CC)CC`, the Potency entry in experiment [1] and in experiment [2] was “inactive” in each case.
Take `Cn1c2ccc(F)cc2c2c(C(=O)N3CCCC3)cn(-c3ccccc3)c(=O)c21`: the Potency result in experiment [1] and in experiment [2] was “inactive” throughout.
